DENV2 CPE rescue: protects cells from dengue virus 2 cytopathic effect; CPE inhibition, % at 9.99 µM; 350,000 compounds, 1.7% hits; DENV2-infected cells, cytopathic effect rescue, plate reader; AID 651640; in the data active means CPE inhibition above about 20%, passing the limit was not always enough; inconclusive means no clear call, values can overlap the other calls; tested in BHK-21 cells
SIRT5 inh: blocks human SIRT5 desuccinylation of peptide; Purified SirT5, succinyl-peptide AMC, trypsin-coupled fluorescence; 330,000 compounds, 1.1% hits; inhibition, % at 15 µM; Q9NXA8; AID 652115; in the data active means inhibition above about 15%; inconclusive means no clear call, values can overlap the other calls
ERp5 inh: inhibitors of human ERp5 | Q15084 | ERp5 insulin aggregation, absorbance 650 nm, 90 min | inhibition, % at 9.99 µM | 350,000 compounds, 0.05% hits | AID 651711;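 active means mean replicate inhibition above about 25%, with every replicate also reaching it, limit read from the data, passing the limit was not always enough; inconclusive means only one of those two criteria met; inactive means neither criterion met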
PDI turbidity: PDI (human) enzyme inhibition; inhibition, % at 10 µM; AID 588391; 350,000 compounds, 0.052% hits; PDI insulin aggregation turbidity, A650, 90 min;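 active means mean inhibition across replicates of 30% or more, whatever share of single replicates reach that level; inconclusive means mean inhibition below 30% while every single replicate reaches 30%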
Rtt109 Vps75: C. albicans Rtt109 histone acetyltransferase inhibition. Q5AAJ8. purified Rtt109/Vps75, ThioGlo CoA-SH fluorescence, 4 h. inhibition, % at 34.9 µM. 330,000 compounds, 0.16% hits;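 active means inhibition of at least 50% in every replicate; inconclusive means best replicate reaches 50% inhibition but some replicates fall short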
Target sequence (Q5AAJ8 whole entry, looked up): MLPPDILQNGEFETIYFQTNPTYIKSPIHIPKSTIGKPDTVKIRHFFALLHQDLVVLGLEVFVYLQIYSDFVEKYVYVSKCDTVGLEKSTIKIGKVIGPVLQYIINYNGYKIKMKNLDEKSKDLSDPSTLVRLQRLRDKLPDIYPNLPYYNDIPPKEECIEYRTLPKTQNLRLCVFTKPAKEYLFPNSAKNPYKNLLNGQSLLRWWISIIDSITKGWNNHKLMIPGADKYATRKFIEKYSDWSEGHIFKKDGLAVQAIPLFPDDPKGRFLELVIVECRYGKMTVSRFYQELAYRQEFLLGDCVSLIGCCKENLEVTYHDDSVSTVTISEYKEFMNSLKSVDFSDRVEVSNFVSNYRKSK
Of the large screens only hits and unclear results are named; the others gave an inactive call. Rows were chosen to be rich in hits. Some 2.3% of all compounds tested hit in one or more screens of this group.

COc1ccc(S(=O)(=O)Nc2ccc3c(c2)C(=O)N([C@@H](C)CO)C[C@@H](C)[C@@H](CN(C)C(=O)CCCN(C)C)OCCCC[C@@H](C)O3)cc1	none (no result: PDI turbidity, Rtt109 Vps75)
C[C@@H]1CN([C@H](C)CO)C(=O)c2cc(NC(=O)C3CC3)ccc2O[C@H]1CN(C)S(=O)(=O)c1cn(C)cn1	none (no result: PDI turbidity, Rtt109 Vps75)
O=C(c1ccc2c(c1)OCO2)N1CC(=O)N2[C@H](CO)[C@@H](c3ccc(C#CCC4CCCC4)cc3)[C@H]2C1	SIRT5 inh 16 (no result: PDI turbidity, Rtt109 Vps75)
CN(C)c1ccc(C=Nc2ccc(N(C)C)cc2)cc1	none (no result: DENV2 CPE rescue, SIRT5 inh, ERp5 inh)
C=CCOC(=O)[C@@H]1[C@H]2C(=O)O[C@H](c3ccccc3)[C@H](c3ccccc3)N2[C@H](c2ccc(OCCOC(=O)[C@@H]3C[C@@H]4C(=O)NCC(=O)N4[C@@H]3c3ccc(O)cc3)cc2)[C@@]12C(=O)Nc1ccc(I)cc12	none (no result: PDI turbidity, Rtt109 Vps75)
C[C@H](CO)N1C[C@H](C)[C@H](CN(C)C(=O)CCCN(C)C)OCCCC[C@H](C)Oc2ccc(NS(=O)(=O)c3ccc(Cl)cc3)cc2C1=O	DENV2 CPE rescue 41 (no result: PDI turbidity, Rtt109 Vps75)
C[C@@H]1CCCCO[C@H](CN(C)C(=O)Nc2ccc(C(F)(F)F)cc2)[C@H](C)CN([C@@H](C)CO)C(=O)c2cc(NS(=O)(=O)c3ccccc3)ccc2O1	DENV2 CPE rescue 40 (no result: PDI turbidity, Rtt109 Vps75)
CC(C)NC(=O)N1[C@H](CO)[C@H](c2ccc(-c3ccc(F)cc3)cc2)[C@@H]1C#N	DENV2 CPE rescue 35.2 (no result: PDI turbidity, Rtt109 Vps75)
COc1ccc(S(=O)(=O)Nc2ccc3c(c2)C(=O)N([C@H](C)CO)C[C@H](C)[C@H](CN(C)S(=O)(=O)c2ccccc2)OCCCC[C@H](C)O3)cc1	DENV2 CPE rescue inconclusive, SIRT5 inh 17 (no result: PDI turbidity, Rtt109 Vps75)
CCn1c(C)nc2cc(C(=O)NNC(=O)Nc3ccc(Cl)c(Cl)c3)ccc21	SIRT5 inh 18 (no result: PDI turbidity, Rtt109 Vps75)
C[C@@H]1CN([C@H](C)CO)C(=O)c2cc(NS(=O)(=O)c3cn(C)cn3)ccc2O[C@@H](C)CCCCO[C@H]1CN(C)S(=O)(=O)c1cccs1	DENV2 CPE rescue 28 (no result: SIRT5 inh, PDI turbidity, Rtt109 Vps75)
O=C(NC1CCCC1)C(C1CC1)n1c(C2CCCC2)nc2ccccc21 (configuration not stated)	DENV2 CPE rescue 51 (no result: PDI turbidity, Rtt109 Vps75)
COc1cc(CN(C)Cc2cccc3ccccc23)cc([N+](=O)[O-])c1O	DENV2 CPE rescue 42
CC1Cc2ccccc2N1S(=O)(=O)c1cnc(Cl)c(Cl)c1 (configuration not stated)	none
Cc1ccc(S(=O)(=O)Nc2ccc3c(c2)CC(=O)N([C@@H](C)CO)C[C@H](C)[C@H](CN(C)C(=O)NC2CCCCC2)O3)cc1	none (no result: PDI turbidity, Rtt109 Vps75)
C[C@@H]1CN([C@H](C)CO)C(=O)c2cc(N(C)C)ccc2O[C@@H](C)CCCCO[C@@H]1CN(C)C(=O)CCC(F)(F)F	DENV2 CPE rescue 106 (no result: PDI turbidity, Rtt109 Vps75)
Cc1ccc2nc(N3C(=O)C(O)=C(C(=O)c4ccco4)C3c3ccc(O)cc3)sc2c1 (configuration not stated)	none
OC[C@H]1[C@H](c2ccc(C#CC3(O)CCCC3)cc2)[C@H]2CN(Cc3ccncc3)CCCCN21	none (no result: PDI turbidity, Rtt109 Vps75)
O=C(c1ccc(F)cc1)N1CC(=O)N2[C@H](CO)[C@@H](c3ccc(C#CC4CCCC4)cc3)[C@@H]2C1	DENV2 CPE rescue inconclusive (no result: PDI turbidity, Rtt109 Vps75)
COc1ccc(S(=O)(=O)N(C)C[C@H]2Oc3ncc(/C=C/c4ccccc4)cc3C(=O)N([C@H](C)CO)C[C@@H]2C)cc1	SIRT5 inh 20 (no result: PDI turbidity, Rtt109 Vps75)
O=C(C[C@@H]1C=C[C@@H](NS(=O)(=O)c2ccc(F)cc2)[C@H](CO)O1)NC1CCC1	none (no result: PDI turbidity, Rtt109 Vps75)
O=C(Nc1ccccc1Cl)N1[C@H](CO)[C@@H]2c3ccccc3NC[C@@H]21	none (no result: PDI turbidity, Rtt109 Vps75)
COc1ccc(OCCOc2ccc(S(=O)(=O)N3CCCC3)cc2[N+](=O)[O-])cc1	SIRT5 inh 27
C[C@@H]1CCCCO[C@@H](CN(C)C(=O)Nc2ccc(C(F)(F)F)cc2)[C@H](C)CN([C@@H](C)CO)C(=O)c2cc(NS(=O)(=O)c3ccccc3)ccc2O1	DENV2 CPE rescue 54 (no result: PDI turbidity, Rtt109 Vps75)
Cc1ccc(S(=O)(=O)N2C3CCCCC3O[C@H]2CC(=O)c2cccs2)cc1 (some centres not stated)	DENV2 CPE rescue 47.7 (no result: PDI turbidity, Rtt109 Vps75)
C[C@H](CO)N1C[C@H](C)[C@H](CN(C)C(=O)C2CC2)Oc2cc(/C=C/c3ccccc3)ccc2S1(=O)=O	none (no result: PDI turbidity, Rtt109 Vps75)
C=CC[C@@H](CC(=O)N(CCO)Cc1ccccc1)C(=O)N[C@H](COC(=O)[C@@H](CC=C)CC(=O)OC(C)(C)C)c1ccccc1	SIRT5 inh 20
CC1(c2nnc(Cc3ccccc3)o2)CC(c2ccc([N+](=O)[O-])cc2)=NO1 (configuration not stated)	DENV2 CPE rescue 31.3
C[C@@H]1CCCCO[C@@H](CN(C)C(=O)CCC(F)(F)F)[C@H](C)CN([C@@H](C)CO)C(=O)c2cc(NC(=O)c3ccncc3)ccc2O1	none (no result: SIRT5 inh, ERp5 inh, PDI turbidity, Rtt109 Vps75)
COCC(=O)Nc1ccc2c(c1)OC[C@@H](C)N(C(=O)COC)C[C@@H](C)[C@H](OC)CN(C)C2=O	DENV2 CPE rescue 53 (no result: SIRT5 inh, PDI turbidity, Rtt109 Vps75)
COc1ccccc1C#Cc1ccc2c(c1)[C@@H]1[C@@H](CCN1C(=O)Cc1ccccc1)[C@H](CO)N2	DENV2 CPE rescue 42 (no result: PDI turbidity, Rtt109 Vps75)
